About 83,000 compounds went through this panel and 20% of them were active in at least one assay; those are over-represented in the sample as a whole.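 The test compound was applied at a single concentration to cells in 96-well plates for 48 hours, and percent growth was recorded.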 A number with no mark means an inactive call. Calls of active or inactive are those of the source. The calls were made as follows: active = growth percent below 10; inactive = the rest.
Key:
Assay in all cases: NCI-60 one-dose screen, 48 h (100 = growth as untreated, 0 = no growth, -100 = all killed)
Conditions in all cases: 10 µM unless noted
DU-145 prostate = test system: DU-145 prostate
K-562 leukemia = test system: K-562 leukemia
MALME-3M melanoma = test system: MALME-3M melanoma
MDA-MB-231 breast = test system: MDA-MB-231 breast
RXF 393 renal = test system: RXF 393 renal
SF-268 CNS = test system: SF-268 CNS
SF-295 CNS = test system: SF-295 CNS
SF-539 CNS = test system: SF-539 CNS
UACC-257 melanoma = test system: UACC-257 melanoma
M14 melanoma = test system: M14 melanoma
HCT-15 colon = test system: HCT-15 colon
HT29 colon = test system: HT29 colon
SNB-75 CNS = test system: SNB-75 CNS
SNB-19 CNS = test system: SNB-19 CNS
U251 CNS = test system: U251 CNS
PC-3 prostate = test system: PC-3 prostate
SK-MEL-5 melanoma = test system: SK-MEL-5 melanoma
UACC-62 melanoma = test system: UACC-62 melanoma
LOX IMVI melanoma = test system: LOX IMVI melanoma
SK-MEL-28 melanoma = test system: SK-MEL-28 melanoma

Row | SMILES | growth (DU-145 prostate) | growth (K-562 leukemia) | growth (MALME-3M melanoma) | growth (MDA-MB-231 breast) | growth (RXF 393 renal) | growth (SF-268 CNS) | growth (SF-295 CNS) | growth (SF-539 CNS) | growth (UACC-257 melanoma) | growth (M14 melanoma) | growth (HCT-15 colon) | growth (HT29 colon) | growth (SNB-75 CNS) | growth (SNB-19 CNS) | growth (U251 CNS) | growth (PC-3 prostate) | growth (SK-MEL-5 melanoma) | growth (UACC-62 melanoma) | growth (LOX IMVI melanoma) | growth (SK-MEL-28 melanoma)
1 | Nc1ncnc2c1c(C(F)(F)F)cn2[C@@H]1O[C@H](CO)[C@@H](O)[C@H]1O | 17.9% | 5.69% (active) | -16.9% (active) | 15.7% | -45.2% (active) | 7.4% (active) | 7.79% (active) | -31.7% (active) | -5.51% (active) | 2.76% (active) | 4.22% (active) | 1.42% (active) | -35.1% (active) | 14.6% | 3.73% (active) | 12.1% | -32.1% (active) | -38.6% (active) | 6.25% (active) | 1.5% (active)
2 | COc1ccc(C(=O)NC(=O)Nc2ccc3c(c2)NC(=O)/C3=C\c2[nH]c(C)c(C(=O)O)c2C)cc1 | 71.1% | 79.3% | 41.9% | 86.8% | 49.1% | 61.4% | 105% | 72.9% | 107% | 90.5% | 93.5% | 45.1% | 73.7% | 80.3% | 52.9% | 86.1% | 87.1% | 91.3% | 82.5% | 102%
3 | CCN(CC)CCNc1ccc([N+](=O)[O-])c2sc3cc(Cl)ccc3c(=O)c12 | 50.2% | 1.93% (active) | -9.6% (active) | 22.6% | -39.3% (active) | 52.4% | 43.9% | 34.5% | 71.5% | 79.4% | 48.5% | 34.7% | 1.48% (active) | 42.2% | 40.4% | 48.5% | 61.7% | 30.9% | 19.1% | -47.5% (active)
4 | COc1ccc2c(-c3ccc(F)cc3)c(C#N)c(=NC(C)=O)oc2c1 | 49.6% | 8% (active) | 53.7% | 54.7% | 36% | 52.7% | 37.9% | 28.4% | 72% | 19.8% | 25.8% | 95.6% | 34% | 33.7% | 39.5% | 30.6% | 24.7% | 32.1% | 41.9% | 69.7%
5 | CCCCCCCCN(CCCCCCCC)CC(O)c1cc(-c2ccccc2)nc2ccc(OC)cc12 (stereo not given) | 82.6% | 52.2% | 91.3% | 63.7% | 90.2% | 38.3% | 93.8% | 0.739% (active) | 83.2% | 24.7% | 10.7% | 80.1% | 96.4% | 63.2% | 15.7% | 32.3% | 46.5% | 52.5% | 21% | 100%
6 | COc1ccc(/C=C/C(=O)c2ccc(NC(=O)CSc3nnc(-c4cc(OC)c(OC)c(OC)c4)o3)cc2)cc1 | 4.04% (active) | -52.2% (active) | -70.7% (active) | -80.7% (active) | -84.3% (active) | -76.7% (active) | 57.6% | -90.3% (active) | 40.1% | -60.1% (active) | -79.6% (active) | -80.9% (active) | -89.7% (active) | -48.7% (active) | -90.1% (active) | -34.7% (active) | -84.2% (active) | -46.3% (active) | -69.4% (active) | -21% (active)
7 | COc1ccc(Cl)cc1NC(=O)c1cc2c([nH]1)-c1nc(N)sc1CCC2 | 101% | 74.7% | 101% | 105% | 114% | 98.2% | 106% | 99.4% | 91% | 97.6% | 97.7% | 83.2% | 105% | 112% | 101% | 97.8% | 101% | 93.1% | 91.7% | 103%
8 | CCCCCCCCCCCC(=O)OCCNC(=O)C[n+]1ccccc1 | 131% | 117% | 96.3% | 99.6% | 110% | 104% | 78.7% | 105% | 106% | 102% | 110% | 93.7% | 96.5% | 102% | 101% | 92.5% | 100% | 104% | 106% | 109%
9 | COC(=O)c1ccc2c(c1)Oc1ccc(Cl)cc1-c1cc(C)nn1-2 | 82.3% | 89.5% | 80% | 60.7% | 91.8% | 80.5% | 24.6% | 68.4% | 108% | 89% | 91.6% | 74.3% | 63.3% | 68.8% | 19.1% | 76% | 86% | 84.7% | 57.9% | 106%
10 | O=C(CSc1nnc(-c2ccc(Cl)cc2)o1)Nc1ccc(C(=O)/C=C/c2ccccc2)cc1 | 101% | 99.3% | 106% | 99.1% | 112% | 103% | 105% | 106% | 101% | 96% | 96.7% | 98% | 90.4% | 86.9% | 99.3% | 99.4% | 98% | 85.6% | 85.3% | 105%
11 | C[C@@H]1CC2C3C[C@H](F)C4=CC(=O)C=C[C@]4(C)[C@@]3(F)[C@@H](O)C[C@]2(C)[C@@]1(O)C(=O)CO (stereo not given in full) | 80.8% | 107% | 84.7% | 95.1% | 120% | 88.8% | 116% | 83.2% | 88.4% | 93.5% | 101% | 102% | 132% | 91.8% | 105% | 86.1% | 90.4% | 97.3% | 92.1% | 108%
12 | Cc1nc(N)nc(SCc2ccccc2)c1Br | 104% | 88.4% | 92.6% | 91.1% | 89.6% | 96.1% | 99.1% | 96.4% | 74.1% | 104% | 102% | 92.8% | 87.3% | 99.3% | 85.4% | 83.8% | 88.4% | 75.8% | 95.7% | 106%

Source: PubChem BioAssay (NCI)
